# Experimental data reported in PubChem BioAssay (EPA / NIEHS).
# Where “and” joins values, the source holds several entries; their conditions need not be identical. Equal entries are not always repeated. Records with an inconclusive call do not appear. Calls of active or inactive are those of the source. Rule for the calls: active = hit-call score of the fitted dose curve at least 0.9, where 1 is the maximum; inconclusive = response in the unintended direction; inactive = score below 0.9.
# Columns and labels:
# [1] = target: Tyrosine-protein phosphatase non-receptor type 11 (Homo sapiens) (UniProt Q06124); assay: NVS_ENZ_hPTPN11: NovaScreen (NVS) Enzymatic Assay for human Protein Tyrosine Phosphatase Non-receptor Type 11 (PTPN11) (AID 2283202)
# Protocol: (§1) NVS_ENZ_hPTPN11 is a biochemical, single-readout assay that uses extracted gene-proteins in a cell-free assay. Measurements were taken 0.5 hour after chemical dosing in a 384-well plate.NVS_ENZ_hPTPN11 is one of one assay component(s) measured or calculated from the NVS_ENZ_hPTPN11 assay. It is designed to make measurements of enzyme activity, a form of enzyme reporter, as detected with fluorescence intensity signals by Fluorescence and electrophoretic mobility shift technology.Data from the assay component NVS_ENZ_hPTPN11 was analyzed into 1 assay endpoint. This assay endpoint, NVS_ENZ_hPTPN11, was analyzed in the positive analysis fitting direction relative to DMSO as the negative control and baseline of activity. Using a type of enzyme reporter, loss-of-signal activity can be used to understand changes in the enzymatic activity as they relate to the gene PTPN11. Furthermore, this assay endpoint can be referred to as a primary readout, because this assay has produced multiple assay endpoints where this one serves a enzymatic activity function. To generalize the intended target to other relatable targets, this assay endpoint is annotated to the phosphatase intended target family, where the subfamily is non-receptor tyrosine phosphatase.
# (§2) Binding assays used specific radioligands (tritiated, iodinated) with non-radioactive competitive displacement ligands in agonist or antagonist protocols (as indicated) and various reference compounds and inhibitors to titrate specific binding to receptors and transporters. Most enzyme assays (CYPs, kinases, phosphatases, proteases, HDACs) used recombinant protein and specific substrates (fluorescence mostly, some colorimetric and radioactive) and inhibitors, followed by a biochemical separation of substrate and product. All assays for the biochemical HTS were initially run in duplicate at a single concentration (10 uM for CYP450 assays and 25 uM for all others). Assay-chemical combinations meeting a pre-defined threshold (e.g., 30% inhibition and other criteria defined below) were then run in singleton concentration-response format with maximum concentration of 20 uM for CYPs and 50 uM for all others. Each assay was run with positive and negative controls, and concurrent controls on every plate. The follow-up (secondary) screen tested active chemical-pairs in concentration series, as well as a few additional assays not tested in the primary screen, some selected negative inactives, and several cases re-run in the concentration series for confirmatory purposes.
# [2] = target: human Protein Tyrosine Phosphatase Non-receptor Type 1 (PTPN1), PTPN1 (gene 5770) (UniProt P18031); assay: NVS_ENZ_hPTPN1: NovaScreen (NVS) Enzymatic Assay for human Protein Tyrosine Phosphatase Non-receptor Type 1 (PTPN1) (AID 2283201)
# Summary of the method: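 Cell-free fluorogenic-substrate activity assay on recombinant enzyme, read 1.33 h after dosing by fluorescence and electrophoretic mobility shift; loss of signal vs DMSO baseline. Primary screen in duplicate at 25 uM, hits then run in concentration-response up to 50 uM.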
# [3] = target: human Phosphodiesterase 5 (PDE5), PDE5A (gene 8654) (UniProt O76074); assay: NVS_ENZ_hPDE5: NovaScreen (NVS) Enzymatic Assay for human Phosphodiesterase 5 (PDE5) (AID 2283194)
# Summary of the method: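 Recombinant human PDE5 with specific substrate, read 1 h after dosing by fluorescence with electrophoretic mobility-shift separation of substrate and product. Initial single-concentration duplicate screen at 25 uM, actives followed in concentration series; loss of activity versus DMSO.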
# [4] = target: human Phosphoinositide 3-kinase alpha (PI3Ka), PIK3CA (gene 5290) (UniProt P42336); assay: NVS_ENZ_hPI3Ka: NovaScreen (NVS) Enzymatic Assay for human Phosphoinositide 3-kinase alpha (PI3Ka) (AID 2283196)
# Summary of the method: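 Duplicate single-point screen (25 uM), then singleton dose-response (max 50 uM) for compounds meeting the threshold. Cell-free kinase reaction, 1 h; fluorescent mobility-shift readout.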
# [5] = target: human Protein Phosphatase, Mg2+/Mn2+ Dependent 1A (PPM1A), PPM1A (gene 5494) (UniProt P35813); assay: NVS_ENZ_hPPM1A: NovaScreen (NVS) Enzymatic Assay for human Protein Phosphatase, Mg2+/Mn2+ Dependent 1A (PPM1A) (AID 2283198)
# Protocol: as §1, with “NVS_ENZ_hPPM1A” for “NVS_ENZ_hPTPN11”, “1” for “0.5”, “plate.NVS_ENZ_hPPM1A” for “plate.NVS_ENZ_hPTPN11”, “NVS_ENZ_hPPM1A,” for “NVS_ENZ_hPTPN11,”, “PPM1A.” for “PTPN11.”, “serine/threonine” for “non-receptor tyrosine”
# Binding assays used specific radioligands (tritiated, iodinated) with non-radioactive competitive displacement ligands in agonist or antagonist protocols (as indicated) and various reference compounds and inhibitors to titrate specific binding to receptors and transporters. Most enzyme assays (CYPs, kinases, phosphatases, proteases, HDACs) used recombinant protein and specific substrates (fluorescence mostly, some colorimetric and radioactive) and inhibitors, followed by a biochemical separation of substrate and product. All assays for the biochemical HTS were initially run in duplicate at a single concentration (10 uM for CYP450 assays and 25 uM for all others). […]
# [6] = target: Serine/threonine-protein phosphatase PP1-alpha catalytic subunit (Homo sapiens) (UniProt P62136); assay: NVS_ENZ_hPPP1CA: NovaScreen (NVS) Enzymatic Assay for human Protein Phosphatase 1 Aatalytic subunit Alpha (PPP1CA) (AID 2283200)
# Summary of the method: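 Recombinant enzyme activity read by fluorescence with electrophoretic mobility shift separating substrate from product, 1.33 h after dosing; loss of signal vs DMSO baseline. Primary screen in duplicate at 25 uM; actives retested in concentration-response up to 50 uM.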
# [7] = target: human Phosphodiesterase 4A1 (PDE4A1), PDE4A (gene 5141) (UniProt P27815); assay: NVS_ENZ_hPDE4A1: NovaScreen (NVS) Enzymatic Assay for human Phosphodiesterase 4A1 (PDE4A1) (AID 2283191)
# Summary of the method: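 Cell-free recombinant human PDE4A1 with fluorescent substrate; product separated by electrophoretic mobility shift, 1 h. Screened at 25 uM, then up to 50 uM in concentration-response; loss of signal fitted against DMSO.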
# [8] = target: cAMP-dependent protein kinase catalytic subunit alpha (Homo sapiens) (UniProt P17612); assay: NVS_ENZ_hPKA: NovaScreen (NVS) Enzymatic Assay for human Protein Kinase A (PKA) (AID 2283192)
# Summary of the method: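 Recombinant human PKA with specific fluorescent substrate, product separated by electrophoretic mobility shift, read 1 h after dosing. Primary screen at 25 uM in duplicate; actives then run in concentration-response up to 50 uM, activity relative to DMSO.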
# [9] = target: Tyrosine-protein phosphatase non-receptor type 12 (Homo sapiens) (UniProt Q05209); assay: NVS_ENZ_hPTPN12: NovaScreen (NVS) Enzymatic Assay for human Protein Tyrosine Phosphatase Non-receptor Type 12 (PTPN12) (AID 2283204)
# Protocol: as §1, with “NVS_ENZ_hPTPN12” for “NVS_ENZ_hPTPN11”, “1.33 hours” for “0.5 hour”, “plate.NVS_ENZ_hPTPN12” for “plate.NVS_ENZ_hPTPN11”, “NVS_ENZ_hPTPN12,” for “NVS_ENZ_hPTPN11,”, “PTPN12.” for “PTPN11.”, “phosphatase. […]” for “phosphatase.”
# [10] = target: human Phosphodiesterase 10 (PDE10), PDE10A (gene 10846) (UniProt Q9Y233); assay: NVS_ENZ_hPDE10: NovaScreen (NVS) Enzymatic Assay for human Phosphodiesterase 10 (PDE10) (AID 2283195)
# Protocol: NVS_ENZ_hPDE10 is a biochemical, single-readout assay that uses extracted gene-proteins in a cell-free assay. Measurements were taken 1 hour after chemical dosing in a 384-well plate.NVS_ENZ_hPDE10 is one of one assay component(s) measured or calculated from the NVS_ENZ_hPDE10 assay. It is designed to make measurements of enzyme activity, a form of enzyme reporter, as detected with fluorescence intensity signals by Fluorescence and electrophoretic mobility shift technology.Data from the assay component NVS_ENZ_hPDE10 was analyzed into 1 assay endpoint. This assay endpoint, NVS_ENZ_hPDE10, was analyzed in the positive analysis fitting direction relative to DMSO as the negative control and baseline of activity. Using a type of enzyme reporter, loss-of-signal activity can be used to understand changes in the enzymatic activity as they relate to the gene PDE10A. Furthermore, this assay endpoint can be referred to as a primary readout, because this assay has produced multiple assay endpoints where this one serves a enzymatic activity function. To generalize the intended target to other relatable targets, this assay endpoint is annotated to the esterase intended target family, where the subfamily is phosphodiesterase.
# as §2
# human Phosphodiesterase 4A1 (PDE4A1), PDE4A (gene 5141), sequence (P27815 whole entry, looked up): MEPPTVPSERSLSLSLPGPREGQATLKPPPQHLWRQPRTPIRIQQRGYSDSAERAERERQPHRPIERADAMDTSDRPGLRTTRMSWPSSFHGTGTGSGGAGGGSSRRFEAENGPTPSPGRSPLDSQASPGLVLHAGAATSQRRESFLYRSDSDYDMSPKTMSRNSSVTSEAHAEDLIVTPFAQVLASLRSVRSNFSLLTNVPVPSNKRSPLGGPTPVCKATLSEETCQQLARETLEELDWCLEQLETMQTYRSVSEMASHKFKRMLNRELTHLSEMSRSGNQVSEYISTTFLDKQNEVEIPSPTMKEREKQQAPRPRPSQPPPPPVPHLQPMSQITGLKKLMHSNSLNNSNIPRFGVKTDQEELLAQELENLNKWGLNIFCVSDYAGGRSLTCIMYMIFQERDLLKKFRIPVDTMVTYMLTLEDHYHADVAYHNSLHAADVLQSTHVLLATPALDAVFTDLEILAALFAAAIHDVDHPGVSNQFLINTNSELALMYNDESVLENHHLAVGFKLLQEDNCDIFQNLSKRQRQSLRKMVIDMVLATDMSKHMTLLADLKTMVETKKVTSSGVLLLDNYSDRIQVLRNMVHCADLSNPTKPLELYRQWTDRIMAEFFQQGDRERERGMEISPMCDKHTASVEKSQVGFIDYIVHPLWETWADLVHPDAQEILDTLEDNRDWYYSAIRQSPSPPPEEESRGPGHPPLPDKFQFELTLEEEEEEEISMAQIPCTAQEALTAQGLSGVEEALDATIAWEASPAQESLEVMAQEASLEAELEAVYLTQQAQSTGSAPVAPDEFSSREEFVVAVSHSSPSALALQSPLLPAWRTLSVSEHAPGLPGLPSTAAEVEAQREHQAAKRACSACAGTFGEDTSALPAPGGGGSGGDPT
# Tyrosine-protein phosphatase non-receptor type 11 (Homo sapiens), sequence (Q06124 whole entry, looked up): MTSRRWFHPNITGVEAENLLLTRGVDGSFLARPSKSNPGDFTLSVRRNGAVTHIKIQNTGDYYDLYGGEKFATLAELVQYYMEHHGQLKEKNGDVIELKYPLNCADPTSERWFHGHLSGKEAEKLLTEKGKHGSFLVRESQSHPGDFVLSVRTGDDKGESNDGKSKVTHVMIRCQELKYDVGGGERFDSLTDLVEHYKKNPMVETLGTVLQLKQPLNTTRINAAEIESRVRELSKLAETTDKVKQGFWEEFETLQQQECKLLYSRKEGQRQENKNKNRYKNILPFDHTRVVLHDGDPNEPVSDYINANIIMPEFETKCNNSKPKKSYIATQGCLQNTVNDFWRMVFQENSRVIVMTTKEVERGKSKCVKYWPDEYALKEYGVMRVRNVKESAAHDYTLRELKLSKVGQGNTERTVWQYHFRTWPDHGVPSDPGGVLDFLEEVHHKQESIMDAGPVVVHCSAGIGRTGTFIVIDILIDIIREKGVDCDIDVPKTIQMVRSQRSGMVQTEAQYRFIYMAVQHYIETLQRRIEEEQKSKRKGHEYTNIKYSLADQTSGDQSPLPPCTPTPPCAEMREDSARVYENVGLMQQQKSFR
# Serine/threonine-protein phosphatase PP1-alpha catalytic subunit (Homo sapiens), sequence (P62136 whole entry, looked up): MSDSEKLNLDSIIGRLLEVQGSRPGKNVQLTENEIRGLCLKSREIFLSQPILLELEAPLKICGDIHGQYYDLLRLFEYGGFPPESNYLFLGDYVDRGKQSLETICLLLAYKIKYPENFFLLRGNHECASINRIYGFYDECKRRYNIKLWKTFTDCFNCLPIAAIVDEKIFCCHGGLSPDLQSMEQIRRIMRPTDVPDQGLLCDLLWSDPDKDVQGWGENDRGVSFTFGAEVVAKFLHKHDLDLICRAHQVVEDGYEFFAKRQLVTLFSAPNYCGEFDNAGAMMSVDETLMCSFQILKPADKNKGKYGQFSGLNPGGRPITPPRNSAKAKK
# human Phosphodiesterase 10 (PDE10), PDE10A (gene 10846), sequence (Q9Y233 whole entry, looked up): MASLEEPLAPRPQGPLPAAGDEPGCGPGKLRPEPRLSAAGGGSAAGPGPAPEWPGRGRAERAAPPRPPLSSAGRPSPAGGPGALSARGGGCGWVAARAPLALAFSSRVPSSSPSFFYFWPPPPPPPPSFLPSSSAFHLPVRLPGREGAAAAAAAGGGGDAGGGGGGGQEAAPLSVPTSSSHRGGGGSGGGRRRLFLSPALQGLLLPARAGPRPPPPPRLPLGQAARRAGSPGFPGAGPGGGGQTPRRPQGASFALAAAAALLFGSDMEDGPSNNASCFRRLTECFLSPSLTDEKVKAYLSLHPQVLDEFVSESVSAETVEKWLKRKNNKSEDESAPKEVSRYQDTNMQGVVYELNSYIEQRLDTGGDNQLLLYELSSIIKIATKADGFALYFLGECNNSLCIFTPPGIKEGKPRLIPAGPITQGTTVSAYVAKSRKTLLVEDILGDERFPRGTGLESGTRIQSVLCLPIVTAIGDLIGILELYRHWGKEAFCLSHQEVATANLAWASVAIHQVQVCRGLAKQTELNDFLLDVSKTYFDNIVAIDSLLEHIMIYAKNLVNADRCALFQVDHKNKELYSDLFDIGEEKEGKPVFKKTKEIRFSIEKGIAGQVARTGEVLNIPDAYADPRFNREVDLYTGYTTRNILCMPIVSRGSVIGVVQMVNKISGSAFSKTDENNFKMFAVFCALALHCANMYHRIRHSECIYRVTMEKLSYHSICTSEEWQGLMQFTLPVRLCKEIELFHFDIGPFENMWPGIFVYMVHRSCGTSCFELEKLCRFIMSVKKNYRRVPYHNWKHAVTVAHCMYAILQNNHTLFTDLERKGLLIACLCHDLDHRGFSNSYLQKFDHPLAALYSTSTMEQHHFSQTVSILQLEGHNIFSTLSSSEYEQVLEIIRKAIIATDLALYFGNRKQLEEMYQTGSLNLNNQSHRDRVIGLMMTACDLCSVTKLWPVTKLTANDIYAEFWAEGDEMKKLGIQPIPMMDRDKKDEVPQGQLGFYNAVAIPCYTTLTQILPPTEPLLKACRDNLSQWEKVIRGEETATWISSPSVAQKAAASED
# human Protein Phosphatase, Mg2+/Mn2+ Dependent 1A (PPM1A), PPM1A (gene 5494), sequence (P35813 whole entry, looked up): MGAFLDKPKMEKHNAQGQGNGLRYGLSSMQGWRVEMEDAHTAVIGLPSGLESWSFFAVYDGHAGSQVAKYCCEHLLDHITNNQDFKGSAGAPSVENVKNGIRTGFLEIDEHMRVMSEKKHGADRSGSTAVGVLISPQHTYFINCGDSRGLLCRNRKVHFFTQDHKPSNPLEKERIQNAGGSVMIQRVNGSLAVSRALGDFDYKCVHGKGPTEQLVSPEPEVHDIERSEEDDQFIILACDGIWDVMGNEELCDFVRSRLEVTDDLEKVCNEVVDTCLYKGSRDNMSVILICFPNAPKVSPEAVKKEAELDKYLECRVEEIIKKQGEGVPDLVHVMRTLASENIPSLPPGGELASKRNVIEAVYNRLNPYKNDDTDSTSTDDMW
# human Protein Tyrosine Phosphatase Non-receptor Type 1 (PTPN1), PTPN1 (gene 5770), sequence (P18031 whole entry, looked up): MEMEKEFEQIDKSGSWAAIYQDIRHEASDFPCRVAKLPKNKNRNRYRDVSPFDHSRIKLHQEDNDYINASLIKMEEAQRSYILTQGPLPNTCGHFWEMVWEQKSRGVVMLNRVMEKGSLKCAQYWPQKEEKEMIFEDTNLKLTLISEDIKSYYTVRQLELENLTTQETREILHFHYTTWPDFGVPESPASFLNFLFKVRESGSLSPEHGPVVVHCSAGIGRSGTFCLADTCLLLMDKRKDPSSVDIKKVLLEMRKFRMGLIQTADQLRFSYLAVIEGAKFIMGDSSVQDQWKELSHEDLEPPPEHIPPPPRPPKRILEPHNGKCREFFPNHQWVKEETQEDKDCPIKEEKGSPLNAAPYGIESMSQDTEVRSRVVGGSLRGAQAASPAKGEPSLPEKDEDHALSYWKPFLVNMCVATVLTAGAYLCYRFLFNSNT
# human Phosphoinositide 3-kinase alpha (PI3Ka), PIK3CA (gene 5290), sequence (P42336 whole entry, looked up): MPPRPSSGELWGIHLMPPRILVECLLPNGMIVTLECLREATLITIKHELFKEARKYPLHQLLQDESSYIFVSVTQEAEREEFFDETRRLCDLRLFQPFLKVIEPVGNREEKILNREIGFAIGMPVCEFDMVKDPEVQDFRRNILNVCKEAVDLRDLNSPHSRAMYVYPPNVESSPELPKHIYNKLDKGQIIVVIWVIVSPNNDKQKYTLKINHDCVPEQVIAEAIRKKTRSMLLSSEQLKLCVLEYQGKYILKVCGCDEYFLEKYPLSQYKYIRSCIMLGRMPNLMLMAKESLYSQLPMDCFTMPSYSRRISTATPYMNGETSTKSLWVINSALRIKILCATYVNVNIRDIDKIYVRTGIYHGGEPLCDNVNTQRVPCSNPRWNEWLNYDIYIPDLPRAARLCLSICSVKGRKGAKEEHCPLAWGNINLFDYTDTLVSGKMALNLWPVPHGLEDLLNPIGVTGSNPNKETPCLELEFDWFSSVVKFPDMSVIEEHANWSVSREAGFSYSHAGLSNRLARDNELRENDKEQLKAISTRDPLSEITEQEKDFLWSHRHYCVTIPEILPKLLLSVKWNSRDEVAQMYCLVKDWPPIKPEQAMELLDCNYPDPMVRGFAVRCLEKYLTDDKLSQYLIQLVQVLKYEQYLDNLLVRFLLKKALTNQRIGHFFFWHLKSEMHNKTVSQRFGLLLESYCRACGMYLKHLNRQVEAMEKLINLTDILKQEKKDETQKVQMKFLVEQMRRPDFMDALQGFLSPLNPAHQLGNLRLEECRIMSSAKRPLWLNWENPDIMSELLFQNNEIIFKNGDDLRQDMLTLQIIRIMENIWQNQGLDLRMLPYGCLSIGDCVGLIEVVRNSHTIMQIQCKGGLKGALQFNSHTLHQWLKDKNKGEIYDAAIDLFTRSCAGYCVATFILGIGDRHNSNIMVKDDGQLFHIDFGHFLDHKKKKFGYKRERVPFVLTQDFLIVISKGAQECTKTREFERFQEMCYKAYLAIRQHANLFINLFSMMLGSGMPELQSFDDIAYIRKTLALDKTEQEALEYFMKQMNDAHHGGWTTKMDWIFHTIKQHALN
smiles,measurement,setting,value
O=C1CCC(C2CCCCC2)CC1,outcome,[1],inactive
c1ccc(C[n+]2cccc3ccccc32)cc1,outcome,[2],inactive
CC(C)(C)c1csc(-c2cc3cc(OCc4ccccc4CC(=O)O)ccc3o2)n1,outcome,[3],inactive
same,outcome,[2],inactive
same,outcome,[1],inactive
CCCCCCCCN(C)CCCCCCCC,outcome,[4],inactive
same,outcome,[5],inactive
CC[C@H](NC(=O)c1cc(F)ccc1NS(=O)(=O)c1cccc2cccnc12)c1ccccc1,outcome,[3],inactive
same,outcome,[6],inactive
CC/C(=C(/CC)c1ccc(O)cc1)c1ccc(O)cc1,outcome,[7],inactive
same,outcome,[8],inactive
same,outcome,[3],inactive
same,AC50,[4],40 µM (active) and 17.3 µM (active) and 27.8 µM (active)
same,outcome,[1],inactive
same,outcome,[9],inactive
O=C(O)Cc1cc(I)c(Oc2ccc(O)c(I)c2)c(I)c1,AC50,[10],3.32 µM (active)
O=C1c2ccccc2C(=O)N1CCc1noc(-c2ccc(CN3CCCCCC3)s2)n1,outcome,[1],inactive
CCOC(=O)O[C@H](C)OC(=O)c1ccc2c(c1)cc(C(=O)NC1CCN(C(C)C)CC1)n2Cc1cc(-c2ccc(Cl)s2)on1,AC50,[6],18.6 µM (active)
O=C(Nc1ccc(Cl)cc1)Nc1ccc(Cl)c(Cl)c1,outcome,[7],inactive
CN(C)C(=O)C1(N2CCCCC2)CCN(CC[C@@]2(c3ccc(Cl)c(Cl)c3)CN(C(=O)c3ccccc3)CCO2)CC1,outcome,[3],inactive
CN1C(=O)N(c2ccccc2Br)Cc2cnc(Nc3ccc4c(c3)OCC(CO)O4)nc21 (centres undefined),AC50,[7],6.38 µM (active)
same,AC50,[10],1.09 µM (active)
same,outcome,[2],inactive
Clc1cc(Cl)c2c(c1)N=C1CCCCCN1C2,outcome,[7],inactive
same,outcome,[3],inactive
c1ccc2ccccc2c1,outcome,[6],inactive
same,outcome,[1],inactive
CC[C@@H]1C[C@H](N(Cc2cc(C(F)(F)F)cc(C(F)(F)F)c2)C(C)=O)c2cc(C(F)(F)F)ccc2N1C(=O)OC(C)C,outcome,[2],inactive
Cc1c2ccccc2c(C)c2c1ccc1ccccc12,outcome,[6],inactive
O=C1O[C@H]([C@@H](O)CO)C(O)=C1O,outcome,[4],inactive
CCCCCCCCOC(=O)c1cc(O)c(O)c(O)c1,outcome,[4],inactive
COc1cc(C(=O)NC2CCN(C)CC2)ccc1Nc1ncc2c(n1)N(C1CCCC1)CC(F)(F)C(=O)N2C,AC50,[7],9.1 µM (active)
same,AC50,[8],6.04 µM (active)
same,AC50,[3],0.00376 µM (active)
same,AC50,[10],3.76 µM (active)
CCCCCCCCCC(=O)O,outcome,[5],inactive
COc1cccc([C@H](O)C2CCN(CCc3ccc(F)cc3)CC2)c1OC,outcome,[7],inactive
same,outcome,[3],inactive
CCN(CC)C(=O)c1cc(S(=O)(=O)Cc2ccccc2)c(N2CCC(c3ccccc3)CC2)cc1N(CC)CCN(C)C,AC50,[7],9.38 µM (active)
same,outcome,[3],inactive
same,AC50,[10],16 µM (active)
Cc1cc(F)ccc1-c1cc(N2CC[C@@H](O)[C@H]2CO)ncc1N(C)C(=O)C(C)(C)c1cc(C(F)(F)F)cc(C(F)(F)F)c1,AC50,[3],4.05 µM (active)
CCN(Cc1cccc(S(=O)(=O)O)c1)c1ccc(C(=C2C=CC(=[N+](CC)Cc3cccc(S(=O)(=O)O)c3)C=C2)c2ccccc2S(=O)(=O)[O-])cc1,AC50,[6],5.82 µM (active)
CC(C)(O)c1ccc(CNC(=O)c2cccnc2Oc2ccc3nonc3c2)cc1,outcome,[5],inactive
